Test results: ChEMBL document CHEMBL4513216, “Probing the Open Global Health Chemical Diversity Library for Multistage-Active Starting Points for Next-Generation Antimalarials” (ACS Infect Dis, 2020)
Among all 68,000 compounds or so, about 2,700 (4%) showed an effect of 50% or more. What follows is part of a selection rich in strong results, with near analogues and random picks from the rest.

The compounds below were run on Plasmodium berghei (assay: Screen against P. berghei liver stage (PbLuc), transformed with Luciferase, at 2uM). Conditions: tested at 2 uM.
Assay type: functional, HepG2

SMILES	INHIBITION [%]
CSC1(CNC(=O)N(C)Cc2sccc2C)CCOCC1	57.16
CN1CCCC1CNC(=O)CCOc1ccc(Br)cc1 (stereo not drawn)	-80.31
Cc1noc(C)c1-c1cnc(CC2CCN(C(=O)c3cc[nH]n3)C2)cn1 (stereo not drawn)	-26.24
Cn1c2ncccc2c(=O)n1CC(=O)NCCc1c(F)cccc1F	-0.83
CC(=O)c1cccc(OCC(=O)NS(=O)(=O)c2ccc(C)s2)c1	-36.13
O=C(Nc1cc(C(F)(F)F)c[nH]c1=O)c1ccco1	56.67
Cc1nc(N(C)Cc2cccc(O)c2)nc2cc(S(C)(=O)=O)ccc12	33.4
CC1CCCN(Cc2csc(-c3ncccn3)n2)CC1 (stereo not drawn)	53.03
CCc1ccc(S(=O)(=O)Nc2ccn(CC(=O)OC)n2)cc1	11.9
CC(C)Oc1cc(N2CCN(Cc3ccsc3)C(CCO)C2)nc(N)n1 (stereo not drawn)	51.76
Cc1csc(N2CCN(C(=O)Cc3cccs3)CC2)n1	6.07
CO[C@@H]1CCN(C(=O)c2cc(C)on2)C[C@@H]1Cc1ccccc1	52.91
CN1C[C@@H](NC(=O)C(C)(C)C)C[C@H]1C(=O)NCc1ncc[nH]1	67.85
OCCn1nccc1C1CCN(CCOc2ccccc2F)CC1	17.31
CCc1nccn1C1CCCN(C(=O)c2ccn(-c3ccccc3)n2)C1 (stereo not drawn)	6.54
Cc1ccc(N2CCCC(NCC(=O)Nc3cc(C)no3)C2)nn1 (stereo not drawn)	6.3
O=C(NCCO)Nc1ccc(Cl)cc1-n1cccc1	-12.7
O=C(c1ccoc1)N1CCc2ncnc(NCc3ccccn3)c2CC1	1.01
COc1ccc(C(C)N2CCN(Cc3nccn3C)CC2)cc1Cl (stereo not drawn)	18.31
c1cncc(CN2CCn3cc(Cn4cccn4)nc3C2)c1	15.39
Cc1cccc(CN2CCc3cc(C(=O)O)c(N(C)C)nc3CC2)n1	30.19
O=C1CCC2(CCCN(Cc3ccccc3F)C2)N1CC1CC1 (stereo not drawn)	70.48
OC(COCc1ccco1)CSc1nnc2ccccn12 (stereo not drawn)	76.82

SMILES	INHIBITION [%]
CCN1N=C(C(=O)N2CCCC(c3noc(C)n3)C2)CCC1=O (stereo not drawn)	10.23
Cn1ccnc1CNC1CCCN(Cc2noc(C3CC3)n2)C1 (stereo not drawn)	50.32
Fc1ccccc1-c1cccc(C2CCCN(C3CCOCC3)C2)n1 (stereo not drawn)	25.4
COCCCNC(=O)C1CCN(CC2(O)CCC(C)CC2)CC1 (stereo not drawn)	54.69
O=C(NCc1ccco1)N1CCN(Cc2ccc3c(c2)CCO3)CC1	9.17
COc1ccnc(N2C[C@H]3CC[C@@H](C2)N(CC2CCC2)C3=O)n1	-24.7
CC1CCCN(CCNC(=O)c2scnc2Cl)C1 (stereo not drawn)	78.42
O=C(c1cc[nH]n1)N1CCC2(CC1)CC(Oc1cccnc1)CO2 (stereo not drawn)	-0.83
O=C(Cc1c[nH]c2ccccc12)N1CCC(Nc2cccnn2)CC1	-32.2
CC(O)CNC(=O)c1nc(Cc2c(Cl)cccc2Cl)no1 (stereo not drawn)	20.71
O=C(NC[C@H]1OC[C@@H]2CN(Cc3ccco3)CC[C@@H]21)c1cscn1	66.46
CCNC(=O)N1CCc2ccc(NC(=O)C(C)c3ccsc3)cc21 (stereo not drawn)	-44.17
CC(NCc1cn(CCC(N)=O)c2ccccc12)c1nncn1C (stereo not drawn)	-81.84
Cc1ccc(-c2cc(CN3CCc4cnc(C)nc4C3)on2)cc1	-34.82
Cc1noc(C)c1CN1CC[C@H]2OCC[C@@H](C(=O)NCC3CC3)[C@@H]2C1	6.04
Cc1csc(CN2CC[C@H]3C[C@H](c4nc(C)no4)O[C@@H]3C2)n1	18.32
Cc1cc(CN2CCN(CC(O)c3ccc4c(c3)OCO4)CC2)no1 (stereo not drawn)	-19.1
COc1ccc(OC)c(C2CCN(C(=O)C3CCOCC3)C2)c1 (stereo not drawn)	48.21
CCc1c(C)nc2cc(C3CCN(Cc4cccnc4)C3)nn2c1O (stereo not drawn)	31.56
CN(C)c1nccc(C2CN(S(C)(=O)=O)C2)n1	40.78
Cc1ccc([C@@]2(O)CC[C@@H]3CN(S(=O)(=O)C(C)C)C[C@@H]32)cc1	40.31
COCCN(C)C(C(=O)O)c1ccc2ccccc2c1 (stereo not drawn)	10.75
CCc1noc(C(C)N2CCC(C(=O)Nc3cnn(CC)c3)CC2)n1 (stereo not drawn)	-56.72

SMILES	INHIBITION [%]
CN(C)S(=O)(=O)N1CCC(Oc2ccc(C#N)cn2)CC1	31.38
O=c1[nH]nc2nc(N3CCOCC3)ccn12	-60.22
Cc1occc1C(=O)N1CCC(C(O)c2ccc(F)cc2)CC1 (stereo not drawn)	47.25
N#Cc1ccc(CNc2ncc(C#N)cc2Cl)cc1	51.88
COc1ccc(C2=Nn3c(CCCN)nnc3-c3ccccc3C2)cc1	6.9
COCCC(=O)N1CC[C@@H](N(C)C)[C@@H]1Cc1ccccc1	2.71
CC(O)(CNC(=O)c1c(F)cccc1Cl)C1CC1 (stereo not drawn)	-21.74
Cc1nc(CN2CCCC(NCc3sccc3C)C2)no1 (stereo not drawn)	51.94
CC(C)C1CN(C(=O)c2cc(=O)[nH]c(=O)[nH]2)CCCN1CC1CC1 (stereo not drawn)	-15.77
Cc1nn(C(C)C)c(C)c1CN1CCN(C2CCCCC2)C(=O)C1	-22.72
O=C(CCc1ccsc1)NS(=O)(=O)Cc1ccon1	-6.64
COc1ccc(C2CCCN2C(=O)NCCn2ccnc2)cc1 (stereo not drawn)	26.61
Cc1nc(N2CCOCC2)nc2c1CCN(C(=O)C1(C#N)CC1)CC2	-24.04
CC(O)c1cccc(OCc2ccon2)c1 (stereo not drawn)	46.28
COCCC1COC2(CCN(C(=O)Cc3ccccc3)CC2)C1 (stereo not drawn)	-19.07
CCN1CCC12CCN(C(=O)c1ccsc1)C2 (stereo not drawn)	13.75
Cc1nc(C(=O)N2CCOC(Cc3ccccc3)C2)co1 (stereo not drawn)	5.76
Cc1cc(NC(=O)c2ccc(CN3CC[C@H](O)C3)cc2)ccc1F	82.91
Cc1oc(CN(C)C(=O)c2ccc(C(F)(F)F)cc2)cc1C(=O)O	40.4
COCC1CN(CCOc2ccc(Cl)cc2)Cc2c1cnn2C (stereo not drawn)	-17.24
CC(C)n1cnnc1CNC(=O)CCCOc1ccccc1F	18.74
O=C(NCc1ccccc1)c1nc2c(o1)CN(C(=O)c1cccnc1)C2	36.75
